Reference: PubChem BioAssay AID1851 (National Center for Advancing Translational Sciences (NCATS), 2009)
Several values for one entry are separate records, joined by “and”; a condition that tells them apart may be missing. Equal entries are not always repeated. The whole screen tested about 16,000 compounds, of which about 2,600 (16%) were called active. Roughly 20% stayed inconclusive and do not appear here. These entries were drawn from the full list. Unmarked numbers belong to inactive results. Calls follow the shape of the dose curve; as a rule, active = well fitted curve in the direction sought with a large enough effect; inconclusive = small, poorly fitted or top-dose-only effect, or effect the other way; inactive = no such curve, though single readings can be large or run the other way.

Molecular target: Cytochrome P450 2D6 (Homo sapiens) (UniProt P10635)
Assay: Cytochrome panel assay with activity outcomes
Settings: recombinant CYP, pro-luciferin dealkylation, luminescence, p450-cyp2d6; series mostly up to 57.1 µM; activity, negative = inhibition: at the top concentration
% is scaled to controls: 0 for no effect and ±100 for the full control effect.

Sequence of Cytochrome P450 2D6 (Homo sapiens) (P10635 whole entry, looked up): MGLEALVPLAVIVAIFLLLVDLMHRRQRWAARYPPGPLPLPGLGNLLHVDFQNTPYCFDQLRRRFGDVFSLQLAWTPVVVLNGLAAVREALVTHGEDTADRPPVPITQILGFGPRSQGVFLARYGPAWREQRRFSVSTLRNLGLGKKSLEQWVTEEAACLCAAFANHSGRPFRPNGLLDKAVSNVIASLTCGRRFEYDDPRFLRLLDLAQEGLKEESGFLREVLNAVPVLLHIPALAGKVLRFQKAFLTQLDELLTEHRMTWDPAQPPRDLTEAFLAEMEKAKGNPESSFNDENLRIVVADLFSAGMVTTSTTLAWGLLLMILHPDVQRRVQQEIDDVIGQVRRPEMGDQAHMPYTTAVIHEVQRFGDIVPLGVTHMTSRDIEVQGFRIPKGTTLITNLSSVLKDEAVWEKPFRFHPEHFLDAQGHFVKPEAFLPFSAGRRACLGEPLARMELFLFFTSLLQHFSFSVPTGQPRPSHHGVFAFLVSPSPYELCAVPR

SMILES	activity, negative = inhibition	AC50
CCOC(=O)CSc1cc(CS(=O)c2ccc(Cl)cc2)nc(-c2ccccc2)n1 (stereo not drawn)	–	14.1 µM (active)
NC(=O)c1ccc(N2CCCCC2)c(N2C(=O)C3CC=CCC3C2=O)c1 (stereo not drawn)	-4.43%	–
O=C(O)C1CCN(c2ncccn2)CC1	14.6%	–
NC(=O)c1nn(-c2ccccc2)c(=O)cc1O	7.3%	–
CCC(=O)Nc1cccc(C(=O)/C=C/c2ccccc2)c1	-16.4%	–
CC[C@H]1C2=C3C(CC[C@H]4C(OCc5ccc(F)cc5C(F)(F)F)OC[C@](C)([C@@H]34)N(C(=O)OC(C)(C)C)C2)C(COC(C)=O)C1COC(C)=O (stereo partly drawn)	-7.25%	–
c1ccc2c(c1)oc1c(NCCCn3ccnc3)ncnc12	–	1.26 µM (active)
O=C(O)Cc1cc(Cl)ccc1O	16.8% [at 11.4 µM]	–
Oc1c([C@H](Nc2ccccn2)c2ccccc2)ccc2cccnc12	–	0.316 µM (active)
COCC(=O)N1CCC2(CC1)CN(Cc1ccccc1OC)C2	-0.881%	–
Cn1c(-c2ccccc2)cnc1N	–	11.2 µM (active)
COn1c(SCc2ccc(C)cc2C)nc2ccccc2c1=O	–	6.31 µM (active)
Cc1ccccc1C(=O)N1CCN(c2ccc([N+](=O)[O-])c(N3CCOCC3)c2)CC1	-1%	–
C[C@@H](C(=O)O)c1ccc(C[C@@H]2CCCC2=O)cc1	17.2%	–
COC(=O)N1CCC2(CCN(Cc3nccs3)CC2)CC1	1.21%	–
N#C/C(=C\c1cc([N+](=O)[O-])c(N2CCCCC2)cc1N1CCCCC1)c1nn(-c2ccccc2)c(N)c1C#N	27.3%	–
C/C(CCN1CCCCc2nc(C)c(C)cc21)=N\OC[C@@H](C)[C@H](OCc1ccccc1)C(C)C	-1.58% [at 11.4 µM]	–
COc1ccc(C(=O)Nc2cccc(/C(C)=N/NC(=O)c3ccc([N+](=O)[O-])cc3)c2)cc1OC	-12%	–
CN1[C@@H](CC(=O)c2ccccc2)CCC[C@@H]1C[C@@H](O)c1ccccc1	–	0.251 µM (active)
O=C(NNS(=O)(=O)c1ccccc1)c1cccnc1	14.2% [at 11.4 µM]	–
CC(=O)c1nnn(-c2nc(N)nc(N(c3ccccc3)c3ccccc3)n2)c1C	-23%	–
C[N+](C)(C)c1ncnc2c1ncn2[C@@H]1CCCCO1	-6.66% [at 11.4 µM]	–
N#Cc1cccc(-c2ccc3ncnc(N4CCNCC4)c3c2)c1	-19.9%	–
COc1cc(O)c2c(O)c3c(c4c2c1[C@@]1(C4)C(C)=CCCC1(C)C)[C@H](O)[C@@]1(O)CC(=O)C(C(N)=O)=C(O)[C@]1(O)C3=O	-15.8% [at 11.4 µM]	–
O=C(/C=C\NCC(=O)c1ccccc1)c1ccccc1	-15.4%	–

SMILES	activity, negative = inhibition	AC50
CN(C)CCNc1ccccn1	-15.2% [at 11.4 µM]	–
CC(C)C(=O)Cc1ccc2ccccc2n1	5.06% [at 11.4 µM]	–
COc1ccc(CN(CCN(C)C)c2ccccn2)cc1	–	501 nM (active) and 126 nM (active) and 100 nM (active)
CNc1c2c(nn1C)CCCC2	-19.9%	–
COc1cc2c3cc1Oc1cc(ccc1O)C[C@@H]1c4c(cc(OC)c(O)c4Oc4ccc(cc4)C[C@H]3[N+](C)(C)CC2)CC[N+]1(C)C	8.34% [at 11.4 µM]	–
CC(C)CN=C(N)N=C(N)N	7.41% [at 11.4 µM]	–
CCCOc1ccc(/C=C/C(=O)Nc2ccc([N+](=O)[O-])cc2C)cc1OC	3.41%	–
O=C(NCc1ccccc1)C12CN(Cc3ccccc3)CC1C(c1cccc([N+](=O)[O-])c1)=NO2 (stereo not drawn)	–	5.01 µM (active)
COCCn1c(=O)c(-c2ccc(F)cc2)nc2cncnc21	-3.99%	–
COc1ccc(CCNC(=O)CCN2C(=O)C(C)Oc3ccc(C)cc32)cc1OC (stereo not drawn)	-5.38%	–
COCOc1cc(OC)ccc1C(=O)/C=C\c1ccc2c(c1)OCO2	–	3.98 µM (active)
CC(=C/c1ccccc1)/C=N/n1cnnc1	-4.74%	–
CCOC(=O)C1CCCN(C(=O)CCCOc2cc(=O)n(C)c3ccccc23)C1 (stereo not drawn)	-22.4%	–
COc1ccc2nc(N3CCCC(C(=O)NCCCN4CCN(C)CC4)C3)sc2c1 (stereo not drawn)	–	11.2 µM (active)
CC1(C)N=C(N)N=C(N)N1c1cccc(CSc2ccccc2)c1	–	0.251 µM (active)
CCn1c(-c2ccccc2Cl)nn(CC(=O)Nc2ccccc2OC)c1=S	-8.99%	–
CCN(c1ccccc1)S(=O)(=O)c1ccc(NC(=S)NC(=O)c2cccs2)cc1	-14.7%	–
Cc1ccc(CS(=O)(=O)CCC(=O)NCCCOC(C)C)cc1	10.1%	–
CC1(C)S[C@@H]2[C@H](NC(=O)[C@@H](N)c3ccc(O)cc3)C(=O)N2[C@H]1C(=O)O	3.49% [at 25.6 µM]	–
COCCn1c(=O)c(-c2ccccc2)nc2cnc(Oc3ccccc3)nc21	-1.57%	–
O=C(O)C[C@H](Cc1ccccc1)C(=O)O	6.15% [at 11.4 µM]	–
CNc1nc(-c2cccc(NS(C)(=O)=O)c2)nc2ccccc12	-8.43%	–
CCc1ccc2c(c1)cc(CN(C(=S)Nc1cccc(C)c1)C1CC1)c1nnnn12	-0.638%	–
O=[N+]([O-])c1ccc(/C=N/N/C(=N/c2ccccn2)c2ccccn2)cc1	–	inactive
Cn1c[n+](C)cc1/C=N/O	-3.03%	–

SMILES	activity, negative = inhibition	AC50
CC(=O)NC1(c2cccc(F)c2)CCN(CC(=O)NC2CCCCC2)CC1	-8.39%	–
CC(=O)NCc1c(Cl)cccc1-n1cccc1	-25.8%	–
O=C(CCc1ccccc1)NNC(=O)c1ccco1	21.7%	–
CCOC(=O)c1cnc2c(cnn2C)c1NCCCN(C)C	-15.8%	–
O=C(Oc1ccccc1[N+](=O)[O-])c1cccnc1	-12.6%	–
COC(=O)c1ccc(/C=N\NC(=O)c2ccc(C)cc2Cl)cc1	7.06%	–
Cc1ccccc1N1CCN(S(=O)(=O)C[C@@]23CC[C@H](C[C@H]2NC(=O)[C@@H](N)CCS(C)(=O)=O)C3(C)C)CC1	-4.72%	–
C[C@@H]1CN2[C@H](c3ccc(Br)cc3)[C@H](C)CC[C@H]2C(=O)O1	-10.6% [at 11.4 µM]	–
COc1ccc(C(=O)N2CCC[C@@]3(CCN(C(=O)NC(C)C)C3)C2)cc1	-13.3%	–
O=C1O[C@H](CN2CCOCC2)CN1/N=C\c1ccc([N+](=O)[O-])o1	-18.9% [at 25.6 µM]	–
CN1CCN(c2ncnc3ccc(-c4cccc(C#N)c4)cc23)CC1	-7.72%	–
COc1cccc(NC(=O)c2oc3ccccc3c2NC(C)=O)c1	-15.6%	–
CCOC(=O)C1=C(c2ccccc2)N=c2s/c(=C\c3ccc(O)cc3)c(=O)n2C1c1cccs1 (stereo not drawn)	-6.93%	–
CN(C)CCSCCO	7.16% [at 11.4 µM]	–
CN(C)S(=O)(=O)Oc1ccsc1C(=O)Nc1ccc(Cl)cc1	–	22.4 µM (active)
COC(=O)c1sccc1NC(=O)c1cc(-c2ccc(C)cc2C)nc2ccccc12	2.41%	–
Cc1noc(C)c1C(=O)N1CCC2(CCN(Cc3ccncc3)CC2)CC1	-9.53%	–
Cc1ccc(C)c(Cn2c(C(=O)OC(C)C)cc3c2ccn3C)c1	-10.6%	–
CCCCCCC(C)n1cc(C(C)=O)c(=O)[nH]c1=O (stereo not drawn)	-5.37%	–
Oc1c(CN2CCOCC2)cc(-c2ccccc2)cc1CN1CCOCC1	–	12.6 µM (active)
Nc1nnc(CC(=O)N/N=C/c2cccc([N+](=O)[O-])c2)s1	-21.2%	–
COc1ccc(C(=O)N2CCC3(CCCN(C(=O)Nc4cccc(C#N)c4)C3)CC2)cc1	-5.65%	–
Clc1ccc(/C=N/c2c(-c3ccc(Cl)cc3)nc3n2CCS3)cc1	-14.9%	–
O=C(CSc1nc2ccccc2c(=O)n1NC(=O)c1ccccc1)c1ccc(Cl)cc1	1.17%	–
O=C(Nc1ccccc1)N1CCCC2(CCN(C(=O)c3cnccn3)CC2)C1	-1.93%	–

SMILES	activity, negative = inhibition	AC50
CC(=O)N1CCC2(CC1)CCN(c1ccc(-c3ccccc3)cc1)CC2	-6.74%	–
COc1cc2c(cc1OC)C(C(=O)N1CCOCC1)C(c1cccs1)N(C)C2=O (stereo not drawn)	10.7%	–
Cc1cccc(C(=O)NNC(=O)C2CCCO2)c1 (stereo not drawn)	-1.17%	–
CCOc1cc(-c2noc(N)c2C#N)cc(OCC)c1OCC	-9.64%	–
COc1cc(-c2nnc(SCC3(c4ccccc4)OCCO3)o2)cc(OC)c1OC	-8.87%	–
CC[C@@]1(O)C(=O)OCc2c1cc1n(c2=O)Cc2cc3c(CN(C)C)c(O)ccc3nc2-1	-7.02% [at 11.4 µM]	–
CC(C)C(NS(=O)(=O)c1cccs1)C(=O)NCCN1CCN(c2ccccc2)CC1 (stereo not drawn)	–	14.1 µM (active)
C[C@@H](CNC(N)=O)NC(N)=O	-3.67% [at 11.4 µM]	–
Cc1nc2ccc(NC(=O)Nc3ccnc4cccnc34)cc2o1	–	10 µM (active)
Cc1cc(/C=N\NC(=O)c2cccs2)c(C)n1-c1ccc2ncccc2c1	-27.7%	–
CCCNC(=O)OC[C@@H]1O[C@H](CCON=C(C)C)C=C[C@@H]1Oc1ccc(OC)cc1	-7.52% [at 11.4 µM]	–
COc1ccccc1OCCn1cc(C(=O)c2ccco2)c2ccccc21	-27.9%	–
O=C(O)CN(CCN(CC(=O)O)CC(=O)O)CC(=O)O.[Mn]	9.26% [at 11.4 µM]	–
O=C(c1cnccn1)N1CCC2(CC1)CN(c1ccccc1)C2	12.2%	–
COc1cccc(/C=N\NC(=O)c2cc(OCC(F)(F)F)ccc2OCC(F)(F)F)c1	23.1%	–
O=C(CSCc1ccccc1Cl)NNC(=O)c1ccccc1	1.46%	–
COc1ccc(N=Cc2ccc(CNS(=O)(=O)c3ccc(Cl)cc3)o2)cc1	15.2%	–
CC(CC(=O)O)(CC(=O)O)c1ccccc1	11.2% [at 11.4 µM]	–
CCNc1ncc2nc(-c3ccccc3)c(=O)n(CCc3ccccc3)c2n1	–	10 µM (active)
C#CCCCO/N=C1/C[C@@H](O)[C@@H](O)[C@@H]2[C@H]3C(=O)N(c4ccc(F)cc4F)C(=O)[C@@H]3CC[C@H]12	-3.2% [at 11.4 µM]	–
S=c1[nH]nc(-c2ccncc2)n1CC1CCCO1 (stereo not drawn)	5.32%	–
CCC/C=C(\CCC)C(NS(=O)(=O)c1ccc(C(F)(F)F)cc1)c1ccc(-c2ccccc2)cc1 (stereo not drawn)	1.52%	–
COc1cccc(Cn2c(=O)c(CCc3ccccc3)nc3cnc(N(C)C)nc32)c1	-1.17%	–
